Screens as filed in PubChem BioAssay.
A selection: hits, their analogues and other compounds. The true share with any hit is near 21%.
DT40 TDP1 CPT = DT40-hTDP1 cell growth loss with CPT | chicken DT40 Tdp1-/-;hTDP1 cells + 20 nM CPT, ATP luminescence, 48 h | Potency, µM (titrated, usually from 46.2 µM), inactives show top-dose activity change, negative = growth inhibition, hits mostly inhibitors | 420,000 tested, 12% active; further: potency means the concentration at half of the fitted maximal effect; nearly all actives have a fitted effect of over 55% in size
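Chicken DT40 Tdp1-/- cells complemented with human TDP1, 400 cells/well, exposed to compounds plus 20 nM camptothecin for at least 48 h at 37 C; viability read as ATP content by CellTiter-Glo luminescence.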
ELG1 DNA repair = ELG1-dependent DNA repair inhibition; HEK293T ELG1-luciferase reporter, luminescence, 16 h; DNA damage induced by 5-fluorouridine; Potency, µM (titrated, usually from 46.1 µM), without a hit: top-dose activity change, negative = inhibition, hits mostly inhibitors; 330,000 tested, 2.3% active; AID 504467; further: potency means the concentration at half of the fitted maximal effect; nearly all actives have a fitted effect of over 55% in size
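HEK293T cells expressing luciferase-tagged ELG1 (2,000/well) received 5-Fluorouridine plus compound or DMSO for 16 hr at 37 °C. Luciferase was read by ONE-Glo luminescence after 30 min at room temperature.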
RORgamma inh = inhibitors of mouse ROR gamma transcriptional activity; P51450; Drosophila S2 Gal4-RORgamma UAS-luciferase reporter, 20 h; Potency, µM (titrated, usually from 53.6 µM), inactives show at the top dose activity change, negative = inhibition, hits mostly inhibitors; 310,000 tested, 5.4% active; AID 2551; further: potency means the concentration at half of the fitted maximal effect; nearly all actives have a fitted effect of over 60% in size
Target sequence (P51450 whole entry, looked up, the tested form may be a part): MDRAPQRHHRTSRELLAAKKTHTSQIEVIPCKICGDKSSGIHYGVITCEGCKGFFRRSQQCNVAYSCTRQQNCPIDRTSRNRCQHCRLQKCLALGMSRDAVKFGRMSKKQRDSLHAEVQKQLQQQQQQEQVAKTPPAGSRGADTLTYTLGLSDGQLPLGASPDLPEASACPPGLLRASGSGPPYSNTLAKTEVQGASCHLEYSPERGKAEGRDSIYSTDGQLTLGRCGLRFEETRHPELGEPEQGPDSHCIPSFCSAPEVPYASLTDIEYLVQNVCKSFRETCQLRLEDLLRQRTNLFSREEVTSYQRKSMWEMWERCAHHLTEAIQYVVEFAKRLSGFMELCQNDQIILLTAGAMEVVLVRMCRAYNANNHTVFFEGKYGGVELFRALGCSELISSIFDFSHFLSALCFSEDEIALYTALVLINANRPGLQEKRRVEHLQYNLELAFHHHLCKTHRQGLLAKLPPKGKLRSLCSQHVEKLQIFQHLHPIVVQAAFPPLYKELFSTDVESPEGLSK
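Stably transfected Drosophila Schneider cells are the test system, with ROR gamma fused to Gal4 and luciferase under UAS control; luminescence is read after 20 hr of 700 uM copper sulfate induction at ambient temperature.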
DT40 TDP1 no CPT = qHTS for Inhibitors of human tyrosyl-DNA phosphodiesterase 1 (TDP1): qHTS in cells in absence of CPT. DT40 Tdp1-/- hTDP1 cells, no CPT, ATP luminescence, 48 h. Potency, µM (top dose mostly 46.2 µM), for the others: at the highest dose activity change, negative = growth inhibition, actives largely listed as inhibitors. 420,000 tested, 15% active. AID 686978, 2013; further: potency means the concentration at half of the fitted maximal effect; nearly all actives have a fitted effect of over 55% in size
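Cells were dispensed at 400 per well, compounds added by pin tool, plates incubated ≥48 hr at 37 °C, then CellTiter-Glo added for 30 min at room temperature before luminescence reading. Line: DT40 Tdp1-/- complemented with hTDP1; camptothecin omitted.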
VP16 counter = inhibits Gal4-VP16 luciferase reporter, ROR gamma counter-screen; AID 2546; Drosophila S2 Gal4-VP16 UAS-luciferase, luminescence, 20 h; Potency, µM (series often up to 53.6 µM), for the others: top-dose activity, negative = inhibition, most hits filed as inhibitors; 310,000 tested, 3.5% active;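 further: Gal4-VP16 expression switched on by copper sulfate through the metallothionein promoter; potency means the concentration at half of the fitted maximal effect; nearly all actives have a fitted effect of over 50% in size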
IL-1B inflam inh = blocks inflammasome-driven IL-1 beta release. activity change, % at 57.5 µM. THP-1 LPS/ATP IL-1B secretion, AlphaLISA, 16 h; active compounds read low. 360,000 tested, 4.7% active; in the data active means activity change below about -50%; inconclusive means mostly about -30% to -49%
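Secreted IL-1B measured by AlphaLISA bead assay after 16 h compound exposure of THP-1 cells; compounds (final up to 57.5 uM) added 1 h before LPS (250 ng/mL) and ATP (1.25 mM) stimulation; lower signal means less secretion.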
Numbers without * were called inactive; u = inconclusive; x = no result shown. Unless noted, the call rests on the fitted dose curve; in most records, active means well fitted curve in the direction sought with a large enough effect; inconclusive means small, poorly fitted or top-dose-only effect, or another doubt; inactive means no such curve, though single readings can be large; an effect the other way counts as inactive or inconclusive. On the % scale 0 is the no-effect control and ±100 the full control effect.

SMILES	DT40 TDP1 CPT	ELG1 DNA repair	RORgamma inh	DT40 TDP1 no CPT	VP16 counter	IL-1B inflam inh
O=C(COc1nsnc1N1CCOCC1)Nc1ccc(Br)cc1	u	15%	17%	21µM*	0%	-10
COc1ccc(N2CCN(C(=O)c3cc(-c4ccc(F)cc4)[nH]c3C)CC2)cc1	-21%	-25%	44%	-20%	1%	-14
Cc1ccc(C)c(N2N=C(C(=O)Nc3cccc(S(=O)(=O)N4CCCCC4)c3)CCC2=O)c1	u	-19%	x	u	x	0
NC(C(=O)O)C(c1ccccc1)C(F)F (configuration not stated)	-3%	u	3%	7%	19%	-12
COC(=O)c1ccccc1NS(=O)(=O)c1ccc(F)cc1	u	-1%	19%	-10%	-6%	19
Cc1cc(C)cc(N(C(=O)c2csnn2)C(C(=O)NC(C)(C)C)c2ccccn2)c1 (configuration not stated)	-14%	1%	-26%	-3%	3%	0
COc1ccc(CCNC(=O)c2cc(=O)c3cc(C)c(C)cc3o2)cc1OC	-30%	x	x	7.3µM*	x	x
CC(C)CN(C(=O)Cn1nnc(-c2ccc(F)cc2)n1)C1CCS(=O)(=O)C1 (configuration not stated)	-12%	7%	x	-7%	x	-16
c1ccc(-c2nc(NCC3CCCO3)c3ccccc3n2)nc1 (configuration not stated)	5.2µM*	18µM*	1.6µM*	4.6µM*	7.1µM*	53
COC(=O)/C=C1/N/C(=N\c2nc(C)cc(C)n2)N(c2cccc(C)c2)C1=O	u	-16%	u	u	1%	-69*
O=C(CN1CCN(C(=O)CNC(=O)c2ccc3c(c2)OCO3)CC1)Nc1ccc(F)cc1	8%	2%	x	u	x	-11
Cc1cccc(OCC(=O)Nc2cc(C)c(O)c(-c3nc4ccccc4o3)c2)c1	11µM*	x	x	u	x	x
COc1cc2ccccc2cc1C(=O)Nc1sc2c(c1C(N)=O)CCN(C(C)C)C2	x	-10%	13µM*	x	18µM*	x
CC(C)COC(=O)N1CCCCC1c1cc(C(=O)NCc2ccccc2)no1 (configuration not stated)	18µM*	x	x	u	x	-10
CCOc1cc2[nH]c(=S)n(Cc3ccc(C(=O)NCCCN(CC)CC)cc3)c(=O)c2cc1OCC	u	5%	4%	u	-11%	57
NC(Cc1ccc(Cl)cc1)c1csc(Nc2cc(Oc3ccccc3)ncn2)n1 (configuration not stated)	-106%	x	x	u	x	-69*
Cc1cc(=O)[nH]c(N/N=C2/CCCC/C2=C\c2ccccc2)n1	-26%	8.2µM*	6.3µM*	u	18µM*	-10
O=C(Nc1nc2ccc(Oc3ccccc3)cc2s1)c1cc([N+](=O)[O-])ccc1N1CCOCC1	u	-21%	17%	13µM*	-10%	-18
OC1CCN(Cc2ccc3c(c2)CN(Cc2ccc(Oc4ncccn4)cc2)CCO3)CC1	1%	x	x	-8%	x	x
COc1ccccc1CNS(=O)(=O)c1ccc(-c2cc(C)no2)cc1	0.58µM*	u	u	0.58µM*	-22%	51
CCOc1ccc2nc(NC(=O)c3ccccc3)sc2c1	13µM*	x	x	23µM*	x	x
C=C1c2ccccc2O[C@H](C(=O)OCC)[C@@H]1CCC(C)C (tested in a mixture with another compound)	x	x	u	x	-3%	x
COc1ccccc1CNC(=O)CCc1c(C)nn(-c2ccc(N3CCCCC3)nn2)c1C	u	x	x	26µM*	x	x
